Source: PubChem BioAssay (Tox21)
Results filed as inconclusive are left out. A call without a number means that no potency is given here. The source made the active and inactive calls. Calls come from the whole dose curve; as a rule, active = well fitted curve in the direction sought with a large enough effect in the repeat runs; inconclusive = weak or mixed curves; inactive = no such curve, though single readings can be large; an effect the other way counts as inactive or inconclusive.

Assay: A CellTox Green Cytotoxicity Assay to monitor cytotoxicity in HEK293 cells - 8 hour (AID 1224884); note: nearly all actives have a fitted effect of over 35% in size
Conditions: CellTox Green fluorescence; series mostly up to 76.8 µM
Method in brief: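 Read-out: fluorescence of a cell-impermeant cyanine dye staining DNA of dead cells, proportional to cytotoxicity. HEK293, 600 cells/well with reagent, compound (23 nL DMSO) added after 5 h; reads at 0, 8, 16, 24, 32, 40 h.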

**Q.** With BrCCCCCCBr as the compound, how does the Potency read?
**A.** inactive

**Q.** Which Potency does the source give for Nc1cnn(-c2ccccc2)c(=O)c1Cl here?
**A.** inactive

**Q.** Which Potency does the source give for Fc1cc(Br)ccc1CBr here?
**A.** inactive

**Q.** Which Potency does the source give for O=[N+]([O-])c1cc(Cl)c(Cl)c(Cl)c1 here?
**A.** inactive

**Q.** With CCCSC(=O)N(CCC)CCC as the compound, how does the Potency read?
**A.** inactive

**Q.** With Cc1cc(C)c(C(=O)P(=O)(C(=O)c2c(C)cc(C)cc2C)c2ccccc2)c(C)c1 as the compound, how does the Potency read?
**A.** inactive

**Q.** With Cc1coc2c1CCC(C)C2 (configuration not stated) as the compound, how does the Potency read?
**A.** inactive

**Q.** For CC(N)=S, which Potency is on record?
**A.** inactive

**Q.** With CCN(CC)CCOC(=O)C(C)(c1ccccc1)c1ccccc1 as the compound, how does the Potency read?
**A.** inactive

**Q.** With O=C1c2ccccc2C(=O)c2ccccc21 as the compound, how does the cytotoxicity increase read?
**A.** 6.23% [at 15.8 µM] (inactive)

**Q.** Which Potency does the source give for CCCCC(=O)Cl here?
**A.** inactive

**Q.** For CCC(=O)C(CCN(C)C)(c1ccccc1)c1ccccc1, which Potency is on record?
**A.** inactive

**Q.** For CCCSC(=O)Cl, which Potency is on record?
**A.** inactive

**Q.** For N#CC(CCc1ccc(Cl)cc1)(Cn1cncn1)c1ccccc1 (configuration not stated), which Potency is on record?
**A.** inactive

**Q.** For CCOC(=O)NC(=S)Nc1ccccc1NC(=S)NC(=O)OCC, which Potency is on record?
**A.** inactive

**Q.** For ClC(Cl)Br, which Potency is on record?
**A.** inactive

**Q.** Which Potency does the source give for C(CCOCC1CO1)COCC1CO1 (configuration not stated) here?
**A.** inactive

**Q.** For OC(c1ccccc1)(c1ccccc1)C1CCNCC1, which Potency is on record?
**A.** inactive

**Q.** With CCN(CC)C(=O)[C@@H]1C=C2c3cccc4[nH]cc(c34)C[C@H]2N(C)C1 as the compound, how does the Potency read?
**A.** inactive

**Q.** Which Potency does the source give for NC(=S)C(N)=S here?
**A.** inactive

**Q.** Which Potency does the source give for CNC(=O)O/N=C(\C)SC here?
**A.** inactive

**Q.** For N#CCBr, which Potency is on record?
**A.** inactive

**Q.** For CCCCCCI, which Potency is on record?
**A.** inactive

**Q.** With CS(=O)(=O)c1cc(C(F)(F)F)ccc1C(=O)c1cnoc1C1CC1 as the compound, how does the Potency read?
**A.** inactive

**Q.** With C[C@]1(O)CC[C@H]2[C@@H]3CCC4=CC(=O)CC[C@]4(C)[C@@]3(F)[C@@H](O)C[C@@]21C as the compound, how does the Potency read?
**A.** inactive

**Q.** Which Potency does the source give for O=C(Oc1ccc(Br)cc1)N1CCN2CCC1CC2 here?
**A.** inactive

**Q.** Which Potency does the source give for COc1cc2c(cc1OC)[C@@]13CCN4CC5=CCO[C@H]6CC(=O)N2[C@H]1[C@H]6[C@H]5C[C@H]43 here?
**A.** inactive

**Q.** Which Potency does the source give for CCCCCCBr here?
**A.** inactive

**Q.** For CCN(CC)C(C)C(=O)c1ccccc1 (configuration not stated), which Potency is on record?
**A.** inactive

**Q.** For OCCSCSCCO, which Potency is on record?
**A.** inactive

**Q.** With CCCCOC(=O)[C@@H](C)Oc1ccc(Oc2ccc(C#N)cc2F)cc1 as the compound, how does the Potency read?
**A.** inactive

Assay: qHTS RealTime-Glo MT Cell Viability Assay in HepG2 cells - 16 hour (AID 1224885); note: nearly all actives have a fitted effect of over 50% in size; note: potency is the fitted concentration of half-maximal effect
Conditions: RealTime-Glo luminescence; series mostly up to 76.8 µM
Method in brief: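 Luminescence read-out: viable HepG2 cells reduce a prosubstrate to a NanoLuc substrate, giving a signal proportional to live cell number. Reads taken at 0, 8, 16, 24, 32 and 40 h of compound exposure at 37 C.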

**Q.** Which Potency does the source give for BrCCCCCCBr here?
**A.** inactive

**Q.** Which Potency does the source give for Nc1cnn(-c2ccccc2)c(=O)c1Cl here?
**A.** inactive

**Q.** Which Potency does the source give for Fc1cc(Br)ccc1CBr here?
**A.** inactive

**Q.** With Nc1cc2c3c(c1)C(c1ccccc1)=N[C@@H](NC(=O)c1cccnc1)C(=O)N3CC2 as the compound, how does the Potency read?
**A.** inactive

**Q.** Which Potency does the source give for O=[N+]([O-])c1cc(Cl)c(Cl)c(Cl)c1 here?
**A.** inactive

**Q.** With CCCSC(=O)N(CCC)CCC as the compound, how does the Potency read?
**A.** inactive

**Q.** Which Potency does the source give for Cc1cc(C)c(C(=O)P(=O)(C(=O)c2c(C)cc(C)cc2C)c2ccccc2)c(C)c1 here?
**A.** inactive

**Q.** With CC(Oc1ccc(Oc2ncc(C(F)(F)F)cc2Cl)cc1)C(=O)O (configuration not stated) as the compound, how does the Potency read?
**A.** inactive

**Q.** With Cc1coc2c1CCC(C)C2 (configuration not stated) as the compound, how does the Potency read?
**A.** inactive

**Q.** For CC(N)=S, which Potency is on record?
**A.** inactive

**Q.** Which Potency does the source give for CCN(CC)CCOC(=O)C(C)(c1ccccc1)c1ccccc1 here?
**A.** inactive

**Q.** Which activity change, negative = cytotoxic does the source give for O=C1c2ccccc2C(=O)c2ccccc21 here?
**A.** 1.58% [at 15.8 µM] (inactive)

**Q.** Which Potency does the source give for CCCCC(=O)Cl here?
**A.** inactive

**Q.** With CCC(=O)C(CCN(C)C)(c1ccccc1)c1ccccc1 as the compound, how does the Potency read?
**A.** inactive

**Q.** With c1cc2c(c(N3CCNCC3)c1)OCCO2 as the compound, how does the Potency read?
**A.** inactive

**Q.** With CCCSC(=O)Cl as the compound, how does the Potency read?
**A.** inactive

**Q.** For N#CC(CCc1ccc(Cl)cc1)(Cn1cncn1)c1ccccc1 (configuration not stated), which Potency is on record?
**A.** 27.5 µM (active)

**Q.** For CCOC(=O)NC(=S)Nc1ccccc1NC(=S)NC(=O)OCC, which Potency is on record?
**A.** inactive

**Q.** Which Potency does the source give for ClC(Cl)Br here?
**A.** inactive

**Q.** Which Potency does the source give for C(CCOCC1CO1)COCC1CO1 (configuration not stated) here?
**A.** inactive

**Q.** With OC(c1ccccc1)(c1ccccc1)C1CCNCC1 as the compound, how does the Potency read?
**A.** inactive

**Q.** With CCN(CC)C(=O)[C@@H]1C=C2c3cccc4[nH]cc(c34)C[C@H]2N(C)C1 as the compound, how does the Potency read?
**A.** inactive

**Q.** With NC(=S)C(N)=S as the compound, how does the Potency read?
**A.** inactive

**Q.** For CNC(=O)O/N=C(\C)SC, which Potency is on record?
**A.** inactive

**Q.** For N#CCBr, which Potency is on record?
**A.** inactive

**Q.** For CCCCCCI, which Potency is on record?
**A.** inactive

**Q.** For CC(CC(C#N)(c1ccccc1)c1ccccc1)N(C)C (configuration not stated), which Potency is on record?
**A.** inactive

**Q.** For CS(=O)(=O)c1cc(C(F)(F)F)ccc1C(=O)c1cnoc1C1CC1, which Potency is on record?
**A.** inactive

**Q.** For C[C@]1(O)CC[C@H]2[C@@H]3CCC4=CC(=O)CC[C@]4(C)[C@@]3(F)[C@@H](O)C[C@@]21C, which Potency is on record?
**A.** inactive

**Q.** With O=C(Oc1ccc(Br)cc1)N1CCN2CCC1CC2 as the compound, how does the Potency read?
**A.** inactive

**Q.** With COc1cc2c(cc1OC)[C@@]13CCN4CC5=CCO[C@H]6CC(=O)N2[C@H]1[C@H]6[C@H]5C[C@H]43 as the compound, how does the Potency read?
**A.** inactive

**Q.** With CCCCCCBr as the compound, how does the Potency read?
**A.** inactive

**Q.** With CCN(CC)C(C)C(=O)c1ccccc1 (configuration not stated) as the compound, how does the Potency read?
**A.** inactive

**Q.** For O=NN1CCCCC1, which Potency is on record?
**A.** inactive

**Q.** For CN(N=O)C(N)=O, which Potency is on record?
**A.** inactive

**Q.** For OCCSCSCCO, which Potency is on record?
**A.** inactive

**Q.** With CCCCOC(=O)[C@@H](C)Oc1ccc(Oc2ccc(C#N)cc2F)cc1 as the compound, how does the Potency read?
**A.** inactive

Assay: qHTS RealTime-Glo MT Cell Viability Assay in HEK293 cells - 24 hour (AID 1224886); note: nearly all actives have a fitted effect of over 50% in size; note: potency is the fitted concentration of half-maximal effect; for activity change, negative = cytotoxicity: top concentration of the series differs between compounds
Conditions: RealTime-Glo luminescence; series mostly up to 76.8 µM
Method in brief: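 Nonlytic real-time viability readout: viable cells convert prosubstrate to NanoLuc substrate, giving luminescence proportional to live cell number. HEK293, 600 cells/well, compound added after 5 h, continuous culture at 37 C.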

**Q.** Which Potency does the source give for BrCCCCCCBr here?
**A.** inactive

**Q.** For Nc1cnn(-c2ccccc2)c(=O)c1Cl, which Potency is on record?
**A.** inactive

**Q.** With Fc1cc(Br)ccc1CBr as the compound, how does the Potency read?
**A.** inactive

**Q.** Which Potency does the source give for Nc1cc2c3c(c1)C(c1ccccc1)=N[C@@H](NC(=O)c1cccnc1)C(=O)N3CC2 here?
**A.** inactive

**Q.** Which Potency does the source give for O=[N+]([O-])c1cc(Cl)c(Cl)c(Cl)c1 here?
**A.** inactive

**Q.** For CCCSC(=O)N(CCC)CCC, which Potency is on record?
**A.** inactive

**Q.** Which Potency does the source give for Cc1cc(C)c(C(=O)P(=O)(C(=O)c2c(C)cc(C)cc2C)c2ccccc2)c(C)c1 here?
**A.** inactive

**Q.** Which Potency does the source give for CC(Oc1ccc(Oc2ncc(C(F)(F)F)cc2Cl)cc1)C(=O)O (configuration not stated) here?
**A.** inactive

**Q.** Which Potency does the source give for Cc1coc2c1CCC(C)C2 (configuration not stated) here?
**A.** inactive

**Q.** Which Potency does the source give for CC(N)=S here?
**A.** inactive

**Q.** Which Potency does the source give for CCN(CC)CCOC(=O)C(C)(c1ccccc1)c1ccccc1 here?
**A.** inactive

**Q.** Which activity change, negative = cytotoxicity does the source give for O=C1c2ccccc2C(=O)c2ccccc21 here?
**A.** 20.7% [at 15.8 µM] (inactive)

**Q.** With CCCCC(=O)Cl as the compound, how does the Potency read?
**A.** inactive

**Q.** With CCC(=O)C(CCN(C)C)(c1ccccc1)c1ccccc1 as the compound, how does the Potency read?
**A.** inactive

**Q.** Which Potency does the source give for c1cc2c(c(N3CCNCC3)c1)OCCO2 here?
**A.** inactive

**Q.** With CCCSC(=O)Cl as the compound, how does the Potency read?
**A.** inactive

**Q.** Which Potency does the source give for N#CC(CCc1ccc(Cl)cc1)(Cn1cncn1)c1ccccc1 (configuration not stated) here?
**A.** 17.4 µM (active)

**Q.** Which Potency does the source give for ClC(Cl)Br here?
**A.** inactive

**Q.** With C(CCOCC1CO1)COCC1CO1 (configuration not stated) as the compound, how does the Potency read?
**A.** inactive

**Q.** With OC(c1ccccc1)(c1ccccc1)C1CCNCC1 as the compound, how does the Potency read?
**A.** inactive

**Q.** Which Potency does the source give for NC(=S)C(N)=S here?
**A.** inactive

**Q.** For CNC(=O)O/N=C(\C)SC, which Potency is on record?
**A.** inactive

**Q.** For N#CCBr, which Potency is on record?
**A.** inactive

**Q.** With CCCCCCI as the compound, how does the Potency read?
**A.** inactive

**Q.** For CS(=O)(=O)c1cc(C(F)(F)F)ccc1C(=O)c1cnoc1C1CC1, which Potency is on record?
**A.** inactive

**Q.** With C[C@]1(O)CC[C@H]2[C@@H]3CCC4=CC(=O)CC[C@]4(C)[C@@]3(F)[C@@H](O)C[C@@]21C as the compound, how does the Potency read?
**A.** inactive

**Q.** For O=C(Oc1ccc(Br)cc1)N1CCN2CCC1CC2, which Potency is on record?
**A.** inactive

**Q.** For COc1cc2c(cc1OC)[C@@]13CCN4CC5=CCO[C@H]6CC(=O)N2[C@H]1[C@H]6[C@H]5C[C@H]43, which Potency is on record?
**A.** inactive

**Q.** For CCCCCCBr, which Potency is on record?
**A.** inactive

**Q.** With CCN(CC)C(C)C(=O)c1ccccc1 (configuration not stated) as the compound, how does the Potency read?
**A.** inactive

**Q.** With O=NN1CCCCC1 as the compound, how does the Potency read?
**A.** inactive

**Q.** Which Potency does the source give for CN(N=O)C(N)=O here?
**A.** inactive

**Q.** For OCCSCSCCO, which Potency is on record?
**A.** inactive

**Q.** For CCCCOC(=O)[C@@H](C)Oc1ccc(Oc2ccc(C#N)cc2F)cc1, which Potency is on record?
**A.** 19.4 µM (active)
